# According to PubChem BioAssay (NCI):
# Where “and” joins values, the source holds several entries; their conditions need not be identical. Identical values can stand only once. About 79,000 compounds went through this panel and 15% of them were active in at least one assay; those are over-represented in the sample as a whole. A structure can be active in one record and inactive in another. Calls of active or inactive are those of the source. Cut-off read from the data, not from the text of the source: active = growth inhibition above about 70%; inactive = the rest.
# Assay: NCI Yeast Anticancer Drug Screen. Data for the mec2-1 strain (AID 157)
# Details: S. cerevisiae mec2-1 strain, at 50.0 µM, stronger effect = higher value
# How it was run: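 mec2-1 yeast strain, carrying an alteration in DNA damage repair or cell cycle control, was exposed to compounds; growth inhibition was measured relative to vehicle-treated controls.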
row,SMILES,growth inhibition
1,O=C1/C(=C/c2ccccc2)CCCC1CN1CCCCC1 (stereo not drawn),75.2% (active)
2,C#CCN(Cc1ccc2nc(N)[nH]c(=O)c2c1)c1ccc(C(=O)NC(CCC(=O)O)C(=O)O)cc1 (stereo not drawn),92% (active) and 89.9% (active)
3,CCOC1(c2cccc([N+](=O)[O-])c2)c2ccccc2Oc2ccccc21,26.4% (inactive)
4,O=C(O)CNC(=S)Nc1ccccc1,6.5% (inactive) and 52.1% (inactive)
5,N/C(=N/N=C/c1cc(Br)cc(Br)c1O)NO,85.8% (active)
6,C[Si](C)(C)/C=C/CCNC(C#N)c1ccccc1 (stereo not drawn),91.8% (active)
7,CCCCCCCCCCCCCCCCOP(=O)(O)OCC(N)C(=O)O (stereo not drawn),98.2% (active)
8,CC1=C(C(=O)NCc2ccccc2)C(c2ccccc2)C(C(=O)NCc2ccccc2)=C(C)N1,93.3% (active)
9,O=[N+]([O-])c1cc(S(=O)(=O)Nc2ccccc2)ccc1Nc1ccccc1,81.2% (active)
10,COc1cc2ccnc(-c3c4ccccc4c(N)c4c(OC)c(OC)ccc34)c2cc1OC,-2.3% (inactive)
11,CCOC(=O)C(Br)C(Br)c1ccccc1Cl (stereo not drawn),99.8% (active)
12,CCOC(=O)C1=C(C)NC(C)=C(C(=O)OCCNC(=O)c2ccc(N=[N+]=[N-])cc2)C1c1ccccc1C(F)(F)F (stereo not drawn),53.3% (inactive)
13,Cc1cc(C)c(NC(=S)NC(=O)c2ccccc2)cc1C,-0.25% (inactive)
14,CNCCCNc1c2ccccc2nc2cccc([N+](=O)[O-])c12,91% (active)
15,COc1c(O)c(C=O)c(Br)c(C=O)c1O,82.1% (active)
16,Cc1c(C)c(C)c(CSC(=N)N)c(C)c1C,93.5% (active)
17,O=C(CSC(=S)N1CCCCC1)Nc1nc2c(s1)CCCC2,56.6% (inactive)
18,CNC(=O)OCc1c(COC(=O)NC)c(-c2ccc(Cl)cc2)n2c1CCC2,44.7% (inactive)
19,CC(=O)OC1CC2C(C)(C)C(=O)C=C[C@]2(C)C2CCC3(C)C(=CCC3[C@H](CO)C[C@H](O)C(=O)C(C)(C)O)[C@]12C (stereo partly drawn),42.8% (inactive)
20,CCCCCCOC(=O)NCCOC(=O)Nc1ccccc1,6.15% (inactive)

row,SMILES,growth inhibition
1,C[C](C)(C)[Ge]([O][Ge]([c]1ccccc1)[c]1ccccc1)([O][Ge]([c]1ccccc1)[c]1ccccc1)[C](C)(C)C,65.8% (inactive)
2,CCc1c(Cl)c(C)cc(O)c1Cl,84.7% (active)
3,Cc1nc(Nc2ccccc2[N+](=O)[O-])sc1C(=O)CC(=O)C(=O)Nc1c(C(C)C)cccc1C(C)C,17.9% (inactive)
4,O=[N+]([O-])c1cccc2nc3ccccc3c(NCCCn3ccnc3[N+](=O)[O-])c12,87.5% (active)
5,CCCCCCC(O)CNCc1ccnc2ccc(OC)cc12 (stereo not drawn),53.4% (inactive)
6,Cc1c2cccc(Sc3ccccc3)c2c2c3c(cccc13)[S+](c1ccccc1)C2 (stereo not drawn),93.5% (active)
7,C=C1CCC(O)C/C1=C/C=C1\CCCC2(C)C1CCC2C(C)CCCC(C)C (stereo not drawn),-9.05% (inactive)
8,NC1=NNC2(C(N)=N1)c1ccccc1-c1ccccc12,71.9% (active)
9,COc1cc2cc3c4cc(OC)c(OC)cc4cc[n+]3c(C)c2cc1OC,6.05% (inactive)
10,COC(=O)NC1C(C)OC(OC2C/C=C(/C)C3C=CC4C(OC5CC(OC6CC(O)C(OC7CC(O)C(OC)C(C)O7)C(C)O6)C(O)C(C)O5)C(C)CC(C)C4C3(C)/C(O)=C3\C(=O)OC4(CC(C)C(CO)=CC4/C=C\2C)C3=O)CC1(C)[N+](=O)[O-] (stereo not drawn),-7.4% (inactive)
11,O=C1CSC(c2cccc(Cl)c2)N1c1ccc(-c2ccc(-n3c(-c4ccccc4)nc4ccccc4c3=O)cc2)cc1 (stereo not drawn),68.5% (inactive)
12,CCOC(=O)C(C(=O)OCC)=P(c1ccccc1)(c1ccccc1)c1ccccc1,12.1% (inactive)
13,COc1ccc(N=CN(C)C)c(C)c1,94% (active)
14,Cc1cc(S(=O)(=O)Nc2nnc3cnc4ccccc4n23)c(S)cc1Cl,1.7% (inactive)
15,O=C(Oc1ccc2c(c1)CN(Cc1ccccc1)CO2)c1ccccc1,25.1% (inactive)
16,CN(C)[C@@H]1C(=O)C(C(N)=O)=C(O)[C@@]2(O)C(=O)C3=C(O)c4c(O)cccc4C[C@H]3C[C@@H]12,91% (active)
17,O=[N+]([O-])c1ccc2c(c1)/C(=N/N=C1c3ccccc3Cc3ccccc31)c1cc([N+](=O)[O-])cc([N+](=O)[O-])c1-2,81.5% (active)
18,Cc1nc2c(Br)cc(Br)cc2c(=O)n1-c1ccccc1NC1OCC(O)C(O)C1O (stereo not drawn),70.8% (active) and 22.4% (inactive)
19,Cc1cc(N(CCOS(C)(=O)=O)CCOS(C)(=O)=O)ccc1C=Nc1ccc(-c2nc(Cc3ccccc3)sc2C)cc1,49.3% (inactive)

# Same assay, conditions: S. cerevisiae mec2-1 strain, at 100.0 µM, stronger effect = higher value
row,SMILES,growth inhibition
1,O=C1/C(=C/c2ccccc2)CCCC1CN1CCCCC1 (stereo not drawn),57% (inactive)
2,C#CCN(Cc1ccc2nc(N)[nH]c(=O)c2c1)c1ccc(C(=O)NC(CCC(=O)O)C(=O)O)cc1 (stereo not drawn),92% (active)
3,CCOC1(c2cccc([N+](=O)[O-])c2)c2ccccc2Oc2ccccc21,13% (inactive)
4,O=C(O)CNC(=S)Nc1ccccc1,90% (active)
5,N/C(=N/N=C/c1cc(Br)cc(Br)c1O)NO,96% (active)
6,C[Si](C)(C)/C=C/CCNC(C#N)c1ccccc1 (stereo not drawn),95% (active)
7,CCCCCCCCCCCCCCCCOP(=O)(O)OCC(N)C(=O)O (stereo not drawn),97% (active)
8,CC1=C(C(=O)NCc2ccccc2)C(c2ccccc2)C(C(=O)NCc2ccccc2)=C(C)N1,94% (active)
9,O=[N+]([O-])c1cc(S(=O)(=O)Nc2ccccc2)ccc1Nc1ccccc1,78% (active)
10,COc1cc2ccnc(-c3c4ccccc4c(N)c4c(OC)c(OC)ccc34)c2cc1OC,46% (inactive)
11,CCOC(=O)C(Br)C(Br)c1ccccc1Cl (stereo not drawn),99% (active)
12,CCOC(=O)C1=C(C)NC(C)=C(C(=O)OCCNC(=O)c2ccc(N=[N+]=[N-])cc2)C1c1ccccc1C(F)(F)F (stereo not drawn),47% (inactive)
13,Cc1cc(C)c(NC(=S)NC(=O)c2ccccc2)cc1C,-11% (inactive)
14,CNCCCNc1c2ccccc2nc2cccc([N+](=O)[O-])c12,97% (active)
15,COc1c(O)c(C=O)c(Br)c(C=O)c1O,95% (active)
16,Cc1c(C)c(C)c(CSC(=N)N)c(C)c1C,98% (active)
17,O=C(CSC(=S)N1CCCCC1)Nc1nc2c(s1)CCCC2,79% (active)
18,CNC(=O)OCc1c(COC(=O)NC)c(-c2ccc(Cl)cc2)n2c1CCC2,87% (active)
19,CC(=O)OC1CC2C(C)(C)C(=O)C=C[C@]2(C)C2CCC3(C)C(=CCC3[C@H](CO)C[C@H](O)C(=O)C(C)(C)O)[C@]12C (stereo partly drawn),53% (inactive)
20,CCCCCCOC(=O)NCCOC(=O)Nc1ccccc1,8% (inactive)

row,SMILES,growth inhibition
1,C[C](C)(C)[Ge]([O][Ge]([c]1ccccc1)[c]1ccccc1)([O][Ge]([c]1ccccc1)[c]1ccccc1)[C](C)(C)C,79% (active)
2,CCc1c(Cl)c(C)cc(O)c1Cl,93% (active)
3,Cc1nc(Nc2ccccc2[N+](=O)[O-])sc1C(=O)CC(=O)C(=O)Nc1c(C(C)C)cccc1C(C)C,6% (inactive)
4,O=[N+]([O-])c1cccc2nc3ccccc3c(NCCCn3ccnc3[N+](=O)[O-])c12,97% (active)
5,CCCCCCC(O)CNCc1ccnc2ccc(OC)cc12 (stereo not drawn),46% (inactive)
6,Cc1c2cccc(Sc3ccccc3)c2c2c3c(cccc13)[S+](c1ccccc1)C2 (stereo not drawn),91% (active)
7,C=C1CCC(O)C/C1=C/C=C1\CCCC2(C)C1CCC2C(C)CCCC(C)C (stereo not drawn),-15% (inactive)
8,NC1=NNC2(C(N)=N1)c1ccccc1-c1ccccc12,96% (active)
9,COc1cc2cc3c4cc(OC)c(OC)cc4cc[n+]3c(C)c2cc1OC,-5% (inactive)
10,COC(=O)NC1C(C)OC(OC2C/C=C(/C)C3C=CC4C(OC5CC(OC6CC(O)C(OC7CC(O)C(OC)C(C)O7)C(C)O6)C(O)C(C)O5)C(C)CC(C)C4C3(C)/C(O)=C3\C(=O)OC4(CC(C)C(CO)=CC4/C=C\2C)C3=O)CC1(C)[N+](=O)[O-] (stereo not drawn),-3% (inactive)
11,O=C1CSC(c2cccc(Cl)c2)N1c1ccc(-c2ccc(-n3c(-c4ccccc4)nc4ccccc4c3=O)cc2)cc1 (stereo not drawn),16% (inactive)
12,CCOC(=O)C(C(=O)OCC)=P(c1ccccc1)(c1ccccc1)c1ccccc1,98% (active)
13,COc1ccc(N=CN(C)C)c(C)c1,96% (active)
14,Cc1cc(S(=O)(=O)Nc2nnc3cnc4ccccc4n23)c(S)cc1Cl,54% (inactive)
15,O=C(Oc1ccc2c(c1)CN(Cc1ccccc1)CO2)c1ccccc1,26% (inactive)
16,CN(C)[C@@H]1C(=O)C(C(N)=O)=C(O)[C@@]2(O)C(=O)C3=C(O)c4c(O)cccc4C[C@H]3C[C@@H]12,99% (active)
17,O=[N+]([O-])c1ccc2c(c1)/C(=N/N=C1c3ccccc3Cc3ccccc31)c1cc([N+](=O)[O-])cc([N+](=O)[O-])c1-2,95% (active)
18,Cc1nc2c(Br)cc(Br)cc2c(=O)n1-c1ccccc1NC1OCC(O)C(O)C1O (stereo not drawn),96% (active)
19,Cc1cc(N(CCOS(C)(=O)=O)CCOS(C)(=O)=O)ccc1C=Nc1ccc(-c2nc(Cc3ccccc3)sc2C)cc1,98% (active)
